Experimental data as given in PubChem BioAssay AID1851 (National Center for Advancing Translational Sciences (NCATS), 2009).
Hit rate of the full screen: of about 16,000 compounds, about 2,600 (16%) were called active. About 20% were inconclusive and are not listed. These entries were drawn from the full list. A number with no mark means an inactive call. The call rests on the fitted dose curve; in most records, active means well fitted curve in the direction sought with a large enough effect; inconclusive means small, poorly fitted or top-dose-only effect, or effect the other way; inactive means no such curve, though single readings can be large or run the other way.

Target: Cytochrome P450 2D6 (Homo sapiens) (UniProt P10635)
Sequence (P10635 whole entry, looked up): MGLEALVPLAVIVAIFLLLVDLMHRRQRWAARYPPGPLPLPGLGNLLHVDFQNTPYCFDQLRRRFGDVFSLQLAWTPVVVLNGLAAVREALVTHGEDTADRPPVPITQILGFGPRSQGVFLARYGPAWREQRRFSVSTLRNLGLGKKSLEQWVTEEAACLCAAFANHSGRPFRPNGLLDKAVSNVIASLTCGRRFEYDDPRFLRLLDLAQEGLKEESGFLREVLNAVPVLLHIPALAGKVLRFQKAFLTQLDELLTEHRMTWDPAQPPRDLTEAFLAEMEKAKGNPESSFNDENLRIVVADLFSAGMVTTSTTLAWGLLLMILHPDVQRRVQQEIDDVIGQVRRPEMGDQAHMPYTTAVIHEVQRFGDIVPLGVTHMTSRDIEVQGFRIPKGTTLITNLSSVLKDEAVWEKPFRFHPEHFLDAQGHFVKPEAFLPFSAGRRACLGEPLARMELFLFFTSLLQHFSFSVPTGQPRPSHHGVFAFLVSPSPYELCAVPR
Experiment: Cytochrome panel assay with activity outcomes
Conditions: recombinant CYP, pro-luciferin dealkylation, luminescence, p450-cyp2d6; series mostly up to 57.1 µM
On the % scale 0 is the no-effect control and ±100 the full control effect.

SMILES | AC50 | activity, negative = inhibition
COc1ccc(-c2nc3cnc(N4CCN(C)CC4)nc3n(Cc3ccc(F)cc3)c2=O)cc1 | inactive | –
CN(CCc1ccc(Cl)c(Cl)c1)C[C@@H](O)COc1ccc(NS(C)(=O)=O)cc1 | 25.1 µM (active) | –
CCCCCCCCCCCCCCCC(=O)NC(C)C | inactive | –
Cc1ccc(N=Nc2ccc(N)cc2C)c(S(N)(=O)=O)c1 | – | 3.5% [at 11.4 µM]
Cc1cccc(NC(=O)c2ccc([N+](=O)[O-])o2)n1 | inactive | –
Cc1onc(-c2ccccc2Cl)c1C(=O)Nc1nnc(Cc2ccc(Cl)cc2)s1 | inactive | –
COc1ccc(-c2cc(C(F)(F)F)n3ncc(C(=O)NCC4CCCO4)c3n2)cc1OC (stereo not given) | inactive | –
NCCSSCCN | inactive | –
CCN1CCN(C(=O)N[C@H](C(=O)N[C@@H]2C(=O)N3C(C(=O)O)=C(CSc4nnnn4C)CS[C@@H]23)c2ccc(O)cc2)C(=O)C1=O | inactive | –
CN(C)c1ncc2nc(-c3ccc(Cl)cc3)c(=O)n(C)c2n1 | inactive | –
O=C(O)[C@@H](O)[C@@H](O)[C@@H](O)[C@@H](O)c1nc2ccccc2s1 | – | -1.94% [at 11.4 µM]
CC(C)(C)c1ccc(C(=O)N2CCC(C(=O)NCCC3=CCCCC3)CC2)cc1 | 22.4 µM (active) | –
CCC1=NN(C(=O)CCc2ccccc2)C(O)(C(F)(F)F)C1 (stereo not given) | inactive | –
Cc1ccc(/C=N\NC(=O)c2cc(OCC(F)(F)F)ccc2OCC(F)(F)F)cc1 | inactive | –
CCOC(=O)C(C)Sc1nnc(CNC(=O)c2ccc(OC)cc2)n1C1CCCCC1 (stereo not given) | inactive | –
CC(C)(C)c1ccc(O)c(CN(Cc2cc(C(C)(C)C)ccc2O)C2CCCCC2)c1 | 0.501 µM (active) | –
C=CCN1CCc2cc(O)c(O)cc2[C@H](c2ccccc2)C1 | 0.398 µM (active) | –
CN(C)c1ncnc2ccc(-c3ccccc3C#N)cc12 | inactive | –
O=C(O)CCSCc1ccccc1 | – | -5.23% [at 11.4 µM]
CCCC[C@H]1C[C@@H]1[C@@H]1N(P(=O)(c2ccccc2)c2ccccc2)[C@](CO)(c2ccccc2)CC12CC2 | 2.51 µM (active) | –

SMILES | AC50 | activity, negative = inhibition
CC(=O)C1C(c2ccccc2OC(F)F)NC(=O)NC1(O)C(F)(F)F (stereo not given) | inactive | –
COCCn1c(=O)c(-c2ccc(OC)cc2)nc2cnc(Nc3cccc(OC)c3)nc21 | inactive | –
CCc1ccc(C(=O)COC(=O)C(Cc2ccccc2)NC(=O)C2CCC(C)CC2)cc1 (stereo not given) | inactive | –
COc1cccc2c1C(=O)c1c(O)c3c(c(O)c1C2=O)C[C@](O)(C(=O)CO)C[C@H]3O[C@@H]1C[C@H](N)[C@H](O)[C@H](C)O1 | inactive | –
COc1ccccc1CNC(=O)CCN1C(=O)COc2ccc(C)cc21 | inactive | –
CCCCNC(=O)CCC(=O)Nc1ccc2nc(N3CCOCC3)cc(C)c2c1 | inactive | –
CCOC(=O)c1c(-c2ccc(C)cc2)csc1NC(=O)C1CC=CCC1C(=O)O (stereo not given) | inactive | –
CC(C)=CC(=O)OCC(=O)Nc1ncc(Cl)c(C)c1Cl | inactive | –
CCn1c(SCc2ccc(C(=O)Nc3nccs3)cc2)nnc1-c1ccc(NC(C)=O)cc1 | inactive | –
O=C(NNC(=O)c1cc2cc3ccccc3nc2s1)c1cccc(Cl)c1 | inactive | –
O=C(Nc1ccc(N=Nc2ccccc2)cc1)c1ccc(Cl)cc1Cl | inactive | –
COc1cccc2cc(NC(=O)C3CCCCC3)c(=O)oc12 | inactive | –
CNC(=S)Nc1ccc2nc(C)c(C)nc2c1 | inactive | –
CCOC(=O)N1CCC(NC(=O)c2cc(S(=O)(=O)N3CCCC3)cn2C)CC1 | inactive | –
Cc1oc(-c2cccc(Cl)c2)[n+]([O-])c1C | inactive | –
O=C(Cn1cnc2c(oc3ccccc32)c1=O)NCc1ccco1 | inactive | –
O=C(CN1CCN(c2ncccn2)CC1)NCCC1=CCCCC1 | 2.82 µM (active) | –
CCOc1cc2c(C)cc(=O)oc2cc1Cl | inactive | –
COC(=O)[C@@H]1[C@@H](O)[C@]2(O)c3ccccc3O[C@]2(c2ccccc2)[C@H]1c1ccccc1 | – | -3% [at 11.4 µM]
CO/N=C(\C)CCN1CCCCc2nc(C)c(C)cc21 | 3.98 µM (active) | –

SMILES | AC50 | activity, negative = inhibition
N#Cc1ccc(C(=O)Nc2ccc(N3CCN(C(=O)c4ccco4)CC3)cc2)c(F)c1 | inactive | –
Cc1cc[n+](CC(=O)Nc2cc(C(F)(F)F)ccc2Cl)cc1 | 0.224 µM (active) | –
COCCNC(=O)CSc1nc2cc(OC)c(OC)cc2c(=O)n1Cc1ccco1 | inactive | –
O=C1C2=C(Nc3cc([N+](=O)[O-])ccc3N2)O[C@@H]1c1ccc([C@H]2OC3=C(Nc4ccc([N+](=O)[O-])cc4N3)C2=O)cc1 | – | -7.54% [at 11.4 µM]
CC(C)(C)NC[C@@H](O)COc1ccccc1C1CCCC1 | 2.51 µM (active) | –
CCCCn1c(SC(C)C(N)=O)nc2cc(C(=O)OC)ccc2c1=O (stereo not given) | inactive | –
CC(C)c1ccc(N2C(=O)CC(Sc3nc4ccccc4o3)C2=O)cc1 (stereo not given) | inactive | –
COc1ccc(-c2coc3cc(OC)cc(O)c3c2=O)cc1 | 0.0355 µM (active) | –
COc1ccccc1C(=O)NN1C(=O)C2C3C=CC(O3)C2C1=O (stereo not given) | inactive | –
O=C(NNC(=O)c1sc2ccccc2c1Cl)Nc1ccc(Cl)cc1 | inactive | –
Cc1ccc(C(=O)Nc2ccc(C(=O)/C=C/c3cccs3)cc2)cc1 | inactive | –
COc1ccc(C[C@@](C)(N)C(=O)O)cc1OC | inactive | –
CC(C)NC(=O)N1CCC2(CC1)CCN(C(=O)c1ccco1)CC2 | inactive | –
COc1ncc2nc(-c3cn(C)c4ccccc34)c(=O)n(Cc3ccc(F)cc3)c2n1 | inactive | –
Cc1nc(N/N=C/c2ccccc2)nc(N(C)c2ccccc2)c1[N+](=O)[O-] | inactive | –
O=c1[nH]ccc2c(O)cccc12 | inactive | –
CCc1nc(N[C@H](C(=O)O)C(C)CC)c2oc3ccccc3c2n1 (stereo not given in full) | inactive | –
Cc1noc(C)c1-c1cc(NC2CCNCC2)ncn1 | inactive | –
CC(C)NCCOCCSc1ccc(Cl)cc1 | 3.55 µM (active) | –
Nc1ncnc2c1ncn2[C@@H]1CCCO1 | inactive | –
